# Measured values from PubChem BioAssay (NCATS).
# Records with an inconclusive call do not appear. Some structures have more than one record in an assay (separate samples or runs), and their calls can disagree. Active and inactive are the calls of the source. Unless noted, the call rests on the fitted dose curve; in most records, active means well fitted curve in the direction sought with a large enough effect; inconclusive means small, poorly fitted or top-dose-only effect, or another doubt; inactive means no such curve, though single readings can be large; an effect the other way counts as inactive or inconclusive.
# Key:
# [1] = P-glycoprotein substrates identified in KB-3-1 adenocarcinoma cell line, qHTS therapeutic library screen (AID 1346986); further: nearly all actives have a fitted effect of over 60% in size;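 further: potency means the concentration at half of the fitted maximal effect; potency is for cytotoxicity meaning loss of cell viability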
# In short: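 KB-3-1 parental and colchicine-selected P-gp-overexpressing KB-8-5-11 cells (colchicine omitted during assay), 500 cells/well, dosed in dose-response for 72 h at 37 °C; CellTiter-Glo luminescence. Cytotoxic: curve class -1.1 to -2.4, max response >50%, AC50 < 10 uM.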
# [2] = P-glycoprotein substrates identified in KB-8-5-11 adenocarcinoma cell line, qHTS therapeutic library screen (AID 1346987); further: nearly all actives have a fitted effect of over 65% in size; further: potency means the concentration at half of the fitted maximal effect
# In short: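 Steps: plate 500 KB-8-5-11 cells/well in DMEM + 10% FCS (colchicine removed); pin compounds in dose-response; incubate 72 h, 37 degree C, 5% CO2; add CellTiter-Glo, 5 min; read luminescence.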
# [3] = Primary qHTS for inhibitors of nuclear receptor binding SET domain protein 2 (NSD2) in an isogenic RCH-ACV NSD2 p.E1099K mutant (9B) (AID 1645876); further: nearly all actives have a fitted effect of over 70% in size; further: potency means the concentration at half of the fitted maximal effect
# [4] = Primary qHTS for inhibitors of nuclear receptor binding SET domain protein 2 (NSD2) in an RCH-ACV wild type WT cells (2C) (AID 1645877); further: nearly all actives have a fitted effect of over 70% in size; further: potency means the concentration at half of the fitted maximal effect
# [5] = target: Catechol O-methyltransferase (Homo sapiens) (UniProt P21964); experiment: Confirmatory Screen for Target Class Profiling of Small Molecule Inhibitors of Methyltransferases (AID 1745852; calls by dose curve; further: potency means the concentration at half of the fitted maximal effect; on activity change, negative = inhibition: on the % scale 0 is the no-effect control and ±100 the full control effect); conditions: MTase-Glo luminescence, SAH detection, recombinant enzyme; measured here: COMT max response; stronger effect = lower value
# Chain of Catechol O-methyltransferase (Homo sapiens) (P21964 whole entry, looked up): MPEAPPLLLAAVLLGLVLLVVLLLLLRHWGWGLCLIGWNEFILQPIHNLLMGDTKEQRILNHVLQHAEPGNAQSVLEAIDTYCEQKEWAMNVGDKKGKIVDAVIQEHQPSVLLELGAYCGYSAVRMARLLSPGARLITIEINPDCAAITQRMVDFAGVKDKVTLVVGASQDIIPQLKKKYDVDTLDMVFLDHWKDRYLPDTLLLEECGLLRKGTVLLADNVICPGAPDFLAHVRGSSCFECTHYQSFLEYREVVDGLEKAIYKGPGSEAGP
# [6] = target: Guanidinoacetate N-methyltransferase (Homo sapiens) (UniProt Q14353); experiment: as above; conditions: activity change, negative = inhibition: at 57.3 µM (top of the series) unless noted
# [7] = target: Nicotinamide N-methyltransferase (Homo sapiens) (UniProt P40261); experiment: as above; conditions: MTase-Glo luminescence, SAH detection, recombinant enzyme; measured here: NNMT max response; stronger effect = lower value
# Chain of Nicotinamide N-methyltransferase (Homo sapiens) (P40261 whole entry, looked up): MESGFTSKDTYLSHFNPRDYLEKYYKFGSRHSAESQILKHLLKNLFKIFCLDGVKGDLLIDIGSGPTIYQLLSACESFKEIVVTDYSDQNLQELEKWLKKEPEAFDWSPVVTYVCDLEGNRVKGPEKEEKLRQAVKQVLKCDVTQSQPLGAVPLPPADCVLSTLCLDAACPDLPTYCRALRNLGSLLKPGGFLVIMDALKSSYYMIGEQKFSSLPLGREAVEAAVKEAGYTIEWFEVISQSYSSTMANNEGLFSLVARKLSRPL
# [8] = target: Phenylethanolamine N-methyltransferase (Homo sapiens) (UniProt P11086); experiment: as above; conditions: MTase-Glo luminescence, SAH detection, recombinant enzyme; measured here: PNMT max response; stronger effect = lower value
# Chain of Phenylethanolamine N-methyltransferase (Homo sapiens) (P11086 whole entry, looked up): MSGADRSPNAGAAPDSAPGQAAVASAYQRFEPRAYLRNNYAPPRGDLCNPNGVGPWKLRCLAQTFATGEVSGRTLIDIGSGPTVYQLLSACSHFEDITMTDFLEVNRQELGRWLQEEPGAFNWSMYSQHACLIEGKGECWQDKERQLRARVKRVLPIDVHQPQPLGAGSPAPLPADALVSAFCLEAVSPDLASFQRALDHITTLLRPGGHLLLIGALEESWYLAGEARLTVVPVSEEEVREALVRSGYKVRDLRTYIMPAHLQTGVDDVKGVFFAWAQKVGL
# [9] = target: Glutathione peroxidase 1 (Homo sapiens) (UniProt P07203); experiment: Primary qHTS Assay for Inhibitors of Recombinant Selenoprotein Glutathione Peroxidase 1 (GPX1) (AID 1845191); further: nearly all actives have a fitted effect of over 65% in size; further: potency means the concentration at half of the fitted maximal effect
# Chain of Glutathione peroxidase 1 (Homo sapiens) (P07203 whole entry, looked up): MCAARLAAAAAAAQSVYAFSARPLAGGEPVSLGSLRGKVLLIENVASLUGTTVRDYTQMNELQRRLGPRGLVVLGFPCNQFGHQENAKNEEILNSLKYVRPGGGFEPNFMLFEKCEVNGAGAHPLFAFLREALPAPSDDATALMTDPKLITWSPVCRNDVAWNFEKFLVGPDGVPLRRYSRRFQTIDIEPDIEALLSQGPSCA
# In short: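 GR-coupled assay: compounds preincubated 30 min at room temperature with GPX1, then reaction started with CHP; final 10 nM GPX1, 1 mM GSH, 0.5 mM CHP, 0.5 mM NADPH, 100 nM GR, 0.01% BSA, pH 7.5 Tris buffer. NADPH fluorescence (340/450 nm) read at 0 and 15 min.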
# [10] = NCATS anti-infectives library activity on HEK293 viability as a counter-qHTS vs the C. elegans viability qHTS (AID 1745854);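 further: HEK293 cells exposed to compounds for 24 hr before the viability read; on the % scale 0 is the no-effect control and ±100 the full control effect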
# In short: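 Compounds were acoustically plated (several concentrations, 1:5, final up to 41.7 uM), then 1500 HEK293 cells added per well and incubated 24 hr at 37C, 5% CO2. CellTiter-Glo was added and luminescence read after 10 min.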
# [11] = target: Phospholipid hydroperoxide glutathione peroxidase GPX4 (Homo sapiens) (UniProt P36969); experiment: Primary qHTS Assay for Inhibitors of Recombinant Selenoprotein Glutathione Peroxidase 4 (GPX4) (AID 1845192); conditions: outcome: dose series up to 50 µM unless noted; further: nearly all actives have a fitted effect of over 65% in size
# Chain of Phospholipid hydroperoxide glutathione peroxidase GPX4 (Homo sapiens) (P36969 whole entry, looked up): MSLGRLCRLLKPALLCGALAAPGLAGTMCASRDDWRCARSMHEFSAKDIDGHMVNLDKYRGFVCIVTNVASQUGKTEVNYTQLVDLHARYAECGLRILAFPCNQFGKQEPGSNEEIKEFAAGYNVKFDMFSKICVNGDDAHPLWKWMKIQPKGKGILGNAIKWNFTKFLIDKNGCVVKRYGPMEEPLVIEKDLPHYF
# In short: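 GR-coupled assay: recombinant GPX4 preincubated 30 min with compound at room temperature; final 200 nM GPX4, 1 mM GSH, 0.5 mM cumene hydroperoxide, 0.5 mM NADPH, 100 nM GR, 0.01% BSA, pH 7.5 Tris. NADPH fluorescence (340/450 nm) read at 0 and 15 min.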
# [12] = qHTS drug screen for cell cycle checkpoint inhibitors in PARPi-resistant BRCA-mutant ovarian cancer cell lines. (AID 1963452; calls by dose curve); conditions: PEO1/OlaR viability, CellTiter-Glo luminescence, 96 h, stronger effect = lower value
# In short: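 PEO1, PEO4 and PEO1/OlaR ovarian cancer cells, 600 per well, exposed 96 h at 37C to a dilution series. Viability read by CellTiter-Glo luminescence, normalized to DMSO and empty wells; activity summarized as Z-AUC.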
# [13] = target: Tyrosine-protein kinase Yes (Homo sapiens) (UniProt P07947); experiment: qHTS for small molecule inhibitors of Yes1 kinase: Primary Screen (AID 686947); further: potency means the concentration at half of the fitted maximal effect; nearly all actives have a fitted effect of over 60% in size
# Chain of Tyrosine-protein kinase Yes (Homo sapiens) (P07947 whole entry, looked up): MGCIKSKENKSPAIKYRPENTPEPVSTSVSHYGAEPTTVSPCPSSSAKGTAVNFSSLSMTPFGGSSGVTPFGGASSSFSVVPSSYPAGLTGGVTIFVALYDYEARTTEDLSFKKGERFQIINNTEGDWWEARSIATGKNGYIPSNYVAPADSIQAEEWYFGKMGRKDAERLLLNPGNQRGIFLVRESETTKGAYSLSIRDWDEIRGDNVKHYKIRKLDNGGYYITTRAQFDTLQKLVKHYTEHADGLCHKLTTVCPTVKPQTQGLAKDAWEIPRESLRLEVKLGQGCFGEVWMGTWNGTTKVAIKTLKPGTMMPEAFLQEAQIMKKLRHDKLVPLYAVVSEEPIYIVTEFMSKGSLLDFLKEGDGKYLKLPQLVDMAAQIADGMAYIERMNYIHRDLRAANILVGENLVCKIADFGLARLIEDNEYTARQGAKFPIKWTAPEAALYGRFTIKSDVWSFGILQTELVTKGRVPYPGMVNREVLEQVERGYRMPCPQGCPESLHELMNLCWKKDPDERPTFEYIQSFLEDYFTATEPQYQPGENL
# In short: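 Yes1 (4 nM) preincubated 20 min with compound, then 60 min room-temperature reaction with 0.1 mM ATP and 0.3 mg/mL poly(E4Y) in pH 7.5 Tris, 10 mM MgCl2. ADP measured by ADP-Glo luminescence, normalised to enzyme/no-enzyme controls.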
# [14] = qHTS for small molecule inhibitors of Yes1 kinase: Counter Assay (AID 686950);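 further: no kinase present so only ADP-Glo detection of a fixed ADP amount is tested; luminescence from ADP-Glo reporting ADP in a fixed ATP and ADP mixture; 0% = DMSO wells with ATP plus ADP and -100% = ATP-only wells without ADP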
# In short: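 Enzyme-free detection counter-screen: compounds preincubated 20 min in buffer, then 0.08 mM ATP plus 0.02 mM ADP added for 60 min at room temperature; ADP-Glo luminescence. Buffer 50 mM Tris pH 7.5, 10 mM MgCl2, 150 mM NaCl; normalized to ATP+ADP and ATP-only controls.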
# [15] = measured here: PEO1 parental Z-AUC
structure (smiles),measurement,setting,value
Oc1cc(CNC(=S)/C=C/c2cc(O)c(O)c(Br)c2)cc(O)c1O,Potency,[1],7310 nM (active)
same,Potency,[2],7310 nM (active)
same,Potency,[3],1.16 µM (active)
same,Potency,[4],1.03 µM (active)
same,activity,[5],-46.2%
same,"activity change, negative = inhibition",[6],-4.79%
same,activity,[7],-0.986%
same,activity,[8],-0.984%
same,Potency,[9],8060 nM (active)
Nc1ncnc2c1nc(Cl)n2C1O[C@H](CO)[C@@H](O)[C@H]1O (stereo partly drawn),Potency,[1],2910 nM (active)
same,Potency,[2],1840 nM (active)
same,Potency,[3],2.59 µM (active)
same,Potency,[4],1.84 µM (active)
Cc1c(-c2ccnc(Nc3cc(Br)cc(C(F)(F)F)c3)n2)sc(=O)n1C,Potency,[1],inactive
same,Potency,[2],inactive
same,Potency,[3],5.8 µM (active)
same,Potency,[4],4.11 µM (active)
same,Potency,[9],inactive
CN1CCC(c2c(O)cc(O)c3c(=O)cc(-c4ccccc4Cl)oc23)C(O)C1 (stereo not drawn),Potency,[1],231 nM (active)
same,Potency,[2],517 nM (active)
same,Potency,[3],0.291 µM (active)
same,Potency,[4],0.259 µM (active)
CC(C)C(=O)OC[C@H]1O[C@@H](n2ccc(N)nc2=O)[C@](C)(F)[C@@H]1OC(=O)C(C)C,Potency,[1],inactive
same,Potency,[2],inactive
same,Potency,[3],inactive
same,Potency,[4],inactive
same,outcome,[10],inactive
O=C1c2ccccc2-c2nc3nnnn3nc21 (tested in a mixture with another compound),Potency,[1],920 nM (active)
same,Potency,[2],920 nM (active)
same,Potency,[3],0.082 µM (active)
same,Potency,[4],0.184 µM (active)
same,activity,[5],-95.2%
same,Potency,[6],482 nM (active)
same,activity,[7],-67.5%
same,activity,[8],-24.7%
same,Potency,[9],16100 nM (active)
O=C(O)c1c[nH]c2c(ccc3ccccc32)c1=O,Potency,[1],inactive
same,Potency,[2],inactive
same,Potency,[3],inactive
same,Potency,[4],inactive
same,Potency,[9],inactive
BrC1C(Br)C(Br)C(Br)C(Br)C1Br (stereo not drawn),Potency,[1],inactive
same,Potency,[2],inactive
same,Potency,[3],inactive
same,Potency,[4],inactive
same,Potency,[9],inactive
CCOC(=O)c1c2c3c(cccc3[nH]c1=O)C(=O)c1ccccc1-2,Potency,[1],inactive
same,Potency,[2],inactive
same,Potency,[3],inactive
same,Potency,[4],inactive
same,Potency,[9],inactive
O=C1Cc2c([nH]c3ccc([N+](=O)[O-])cc23)-c2ccccc2N1,Potency,[1],1780 nM (active)
same,Potency,[2],2520 nM (active)
same,Potency,[3],0.796 µM (active)
same,Potency,[4],0.632 µM (active)
same,Potency,[9],inactive
COC1(c2sc3c(N4CCOCC4)nc(-c4cnc(N)nc4)nc3c2C)COC1,Potency,[1],184 nM (active)
same,Potency,[2],184 nM (active)
same,Potency,[3],0.209 µM (active)
same,Potency,[4],0.186 µM (active)
same,Potency,[9],inactive
same,Potency,[11],inactive
same,Z-AUC,[12],-1.69 (inactive)
same,Z-AUC,[12]; [15],-1.58
same,Z-AUC,[12]; measured here: PEO4 Z-AUC,-1.08
OCC(O)CCO/N=C1/C(c2c(O)[nH]c3ccccc23)=Nc2ccccc21 (stereo not drawn),Potency,[1],14600 nM (active)
same,Potency,[2],16400 nM (active)
same,Potency,[3],2.59 µM (active)
same,Potency,[4],2.59 µM (active)
same,Potency,[9],inactive
COc1cc2ncnc(Sc3nnc(C)s3)c2cc1OC,Potency,[1],18400 nM (active)
same,Potency,[2],16400 nM (active)
same,Potency,[3],2.91 µM (active)
same,Potency,[4],3.26 µM (active)
same,Potency,[9],inactive
CC/C=C\CC1C(=O)CCC1CC(=O)OC (stereo not drawn),Potency,[1],inactive
same,Potency,[2],inactive
same,Potency,[3],inactive
same,Potency,[4],inactive
same,Potency,[9],inactive
COc1cc(OC)c(/C=C2\C(=O)Nc3ccccc32)c(OC)c1,Potency,[1],920 nM (active)
same,Potency,[2],920 nM (active)
same,Potency,[3],1.03 µM (active)
same,Potency,[4],0.92 µM (active)
same,Potency,[9],inactive
CCOc1cccc2c1OC(c1ccc(F)cc1)C([N+](=O)[O-])=C2 (stereo not drawn),Potency,[1],8200 nM (active)
same,Potency,[2],11600 nM (active)
same,Potency,[3],5.8 µM (active)
same,Potency,[4],5.8 µM (active)
same,Potency,[9],inactive
CS(=O)(=O)c1ccc([C@@H](C[C@H]2CCC(=O)C2)C(=O)Nc2cnccn2)cc1Cl,Potency,[1],inactive
same,Potency,[2],inactive
same,Potency,[3],inactive
same,Potency,[4],inactive
same,Potency,[9],inactive
CCN(CC)CCNC(=O)c1c(C)[nH]c(/C=C2\C(=O)Nc3ccc(Cl)cc32)c1C,Potency,[1],16400 nM (active)
same,Potency,[2],18400 nM (active)
same,Potency,[3],2.59 µM (active)
same,Potency,[4],2.91 µM (active)
same,Potency,[9],inactive
CC(C)OC(=O)OCOP(=O)(COC(C)Cn1cnc2c(N)ncnc21)OCOC(=O)OC(C)C (stereo not drawn),Potency,[1],inactive
same,Potency,[2],inactive
same,Potency,[4],inactive
Cc1cncc2cccc(S(=O)(=O)N3CCCNC[C@@H]3C)c12,Potency,[1],6510 nM (active)
same,Potency,[2],1640 nM (active)
same,Potency,[3],13 µM (active)
same,Potency,[4],3.66 µM (active)
same,Potency,[9],inactive
CCN(CC)CCNc1ccc2ncn3c4ccc(O)cc4c(=O)c1c23,Potency,[1],1300 nM (active)
same,Potency,[2],1300 nM (active)
same,Potency,[3],0.0651 µM (active)
same,Potency,[4],0.058 µM (active)
same,Potency,[9],inactive
COc1ccc(-c2oc3ncnc(N)c3c2-c2ccc(NC(=O)Nc3cc(C(F)(F)F)ccc3F)cc2)cc1,Potency,[13],1040 nM (active)
same,outcome,[14],inactive
same,Potency,[1],4610 nM (active)
same,Potency,[2],5800 nM (active)
same,Potency,[3],6.51 µM (active) and inactive
same,Potency,[4],10.3 µM (active) and inactive
same,Potency,[9],inactive
same,Z-AUC,[12],0.736 (inactive)
same,Z-AUC,[12]; [15],0.865
same,Z-AUC,[12]; measured here: PEO4 Z-AUC,0.712
COC(=O)C#Cc1ccc([N+](=O)[O-])cc1,Potency,[1],13000 nM (active)
same,Potency,[2],18400 nM (active)
same,Potency,[3],4.61 µM (active)
same,Potency,[4],4.11 µM (active)
same,Potency,[9],inactive
Nc1nc(N)c2nc(-c3cccc(O)c3)cnc2n1,Potency,[1],5800 nM (active)
same,Potency,[2],7310 nM (active)
same,Potency,[3],1.64 µM (active)
same,Potency,[4],1.46 µM (active)
same,Potency,[9],inactive
Oc1cccc(Nc2ccnc3cc(-c4cccc(CN5CCOCC5)c4)sc23)c1,Potency,[1],7310 nM (active)
same,Potency,[2],8200 nM (active)
same,Potency,[3],1.64 µM (active)
same,Potency,[4],1.46 µM (active)
same,Potency,[9],inactive
O=C1c2ccccc2-c2c(NCCc3ccccc3)c(=O)[nH]c3cccc1c23,Potency,[1],1030 nM (active)
same,Potency,[2],1160 nM (active)
same,Potency,[3],5.17 µM (active)
same,Potency,[4],4.61 µM (active)
same,Potency,[9],inactive
